Source: PubChem
hcDAF12 agonist – H. contortus DAF-12 nuclear receptor activators, primary screen, cell-based, luminescence, HEK293, lit1-tk-luc reporter; 370,000 tested, 1.4% active; activation, % at 6.8 µM; HEK293 hcDAF-12 lit1-tk-luc reporter; 0% DMSO, 100% Δ7-dafachronic acid;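 active = activation above the mean of all tested compounds plus 3 SD, cut at about 5.5% in these data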;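 also: 100% = response to 3 µM Δ7-dafachronic acid high control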
DAX1 inh-1 – DAX1 (NR0B1) inhibitors, primary screen, cell-based, HEK293, Gal4-DAX1, luciferase luminescence; Nuclear receptor subfamily 0 group B member 1 (Homo sapiens), P51843; HEK293 Gal4-DAX1 luciferase reporter; inhibition, % at 6.75 µM; 340,000 tested, 0.99% active; AID 504766, 2011;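 active = inhibition above the mean over all tested compounds plus 3 SD, cut at about 4.2% in these data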;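 also: 0% = DAX1-transfected cells with DMSO and 100% = empty-vector control cells with DMSO; inhibition shows as a rise in luminescence from relieved DAX1 repression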
Target sequence (P51843 207-470 limits assumed): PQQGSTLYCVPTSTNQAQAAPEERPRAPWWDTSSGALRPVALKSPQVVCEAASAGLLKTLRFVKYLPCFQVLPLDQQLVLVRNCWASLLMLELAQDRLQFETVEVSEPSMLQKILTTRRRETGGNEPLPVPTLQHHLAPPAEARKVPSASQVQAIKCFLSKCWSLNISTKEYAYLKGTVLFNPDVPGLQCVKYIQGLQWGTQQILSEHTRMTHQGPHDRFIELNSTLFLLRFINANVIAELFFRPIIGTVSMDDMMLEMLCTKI
ssDAF12 agonist – S. stercoralis DAF-12 nuclear receptor activators, primary screen, cell-based, luminescence, HEK293, GRIP1 co-expression, lit1-tk-luc. HEK293 ssDAF-12/GRIP1 lit1-tk-luc reporter; % of 3 µM dafachronic acid response. AID 652126, 2013. activation, % at 6.8 µM. Nuclear hormone receptor DAF-12 (Strongyloides stercoralis). 370,000 tested, 1% active;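 active = activation above the mean over all tested compounds plus 3 SD, cut at about 0.9% in these data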;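 also: 0% = DMSO-only wells and 100% = 3 µM delta7-dafachronic acid wells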
hgDAF12 agonist – H. glycines DAF-12 receptor agonists, primary screen, cell-based, luminescence, HEK293, GAL4 fusion, UAS-luciferase | HEK293 GAL4-hgDAF12 UAS-luciferase reporter, agonist luminescence; normalized to butyrate control | 370,000 tested, 1.8% active | activation, % at 6.8 µM | Nuclear hormone receptor DAF-12 (Heterodera glycines), GAL4 fusion | AID 687014, 2013;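 active = activation above a cutoff set at the mean of all screened compounds plus 3 SD, cut at about 10% in these data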;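 also: 0% = DMSO wells and 100% = sodium butyrate wells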
DAX1 inh-2 – DAX1 (NR0B1) inhibitors on StAR promoter, primary screen, cell-based, luminescence, SF-1 (NR5A1), full-length DAX-1 | 370,000 tested, 1.1% active | HEK293T StAR-luciferase reporter, SF-1/DAX-1 repression relief | inhibition, % at 6.8 µM;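 active = inhibition above the mean over all tested compounds plus 3 SD, cut at about 3.6% in these data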;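 also: 0% = DAX-1 cells with DMSO and 100% = cells lacking DAX-1 with DMSO; higher inhibition means more luminescence from relief of DAX-1 repression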
Active calls of the source: *; . = not tested or not shown. Rows were chosen to be rich in hits. Some 4.1% of all compounds tested hit in one or more screens of this group.

SMILES	hcDAF12 agonist	DAX1 inh-1	ssDAF12 agonist	hgDAF12 agonist	DAX1 inh-2
Cc1cc(C)c(NC(=O)COc2nncc3ccccc23)c(C)c1	1	0	1.6*	-2	0
O=C(NC1CCCCN(Cc2cccc(C(F)(F)F)c2)C1=O)c1cccc([N+](=O)[O-])c1 (stereo unspecified)	-1	.	-2	-1	-1
CCC(=O)Nc1cccc(-c2nc3ccc(C)cc3o2)c1	2	3	0	5	1
COC(=O)c1cc(C2(c3c[nH]c4ccccc34)CCN(C(=O)OC(C)(C)C)CC2)n2ccccc12	1	.	-1	2	-1
C[C@H]1[C@H](c2ccccc2)Oc2cccc(NCCc3ccccc3)c2S(=O)(=O)N1Cc1cccc(Cl)c1	0	.	0	-1	0
O=C(Oc1ccc(-c2cnc3ccccc3n2)cc1)c1ccco1	5.6*	4	0	10	3
COC(=O)[C@]12C[C@H](CC(=O)NCCC(C)C)C(=O)N(Cc3ccco3)C1=C[C@H](COCc1ccccc1)O[C@@H]2C	1	.	-1	7	-1
O=S(=O)(Nc1ccc(-c2cn3ccccc3n2)cc1)c1ccccc1	1	4.3*	-1	6	0
Cc1ccccc1C(=O)NC1CCN(Cc2ccccc2)CC1	1	0	1.4*	0	0
CC(=O)Nc1ccc(S(=O)(=O)N2CCN(c3ccccn3)CC2)cc1	0	-1	-2	-4	0
Cc1coc2cc3oc(=O)c(CCC(=O)NCC(=O)O)c(C)c3cc12	0	6.1*	-1	1	0
CC(CNC(=O)CCc1nnc(CCC2CCCCC2)o1)c1ccccc1 (stereo unspecified)	0	5.6*	-1	4	0
COc1ccc(C(=O)/C=C\c2ccc(NC(=O)c3cccs3)cc2)cc1	6.5*	-2	0	0	-1
COC(=O)[C@]12C[C@H](CC(=O)NCc3ccc(OC)c(OC)c3)C(=O)N(Cc3cccc4ccccc34)C1=C[C@H](C(C)C)O[C@@H]2C1CC1	-3	.	-2	-3	-1
CN(C)Cc1c(C(C)(C)O)[nH]c2cc(F)ccc12	-1	.	0	-2	1
CCc1ccc2nc(NC(=O)CN3C(=O)NC4(CCCC4)C3=O)sc2c1	2	0	1	11*	1
CCn1c(SCC(=O)c2cc(OC)ccc2OC)nnc1C(C)C	3	2	1.2*	3	1
O=C(Nc1ccc(F)cc1)Nc1c(-c2ccc(C(F)(F)F)cc2)nc2ncccn12	0	.	-1	5	0
c1ccc2c(c1)Cc1cc3ccccc3nc1-2	17*	3	1.2*	15*	2
O=S(=O)(c1ccc(Cl)c(NC(=S)Nc2cccc(O)c2)c1)N1CCOCC1	-1	1	-1	-1	0
O=C(Cc1cn2ccsc2n1)NCc1ccccc1	6.0*	0	0	3	0
CN1CCN(c2ccc(-c3csc(N4CCC(C(N)=O)CC4)n3)cc2)CC1	-4	.	-2	-5	.
C/C(=N\Nc1ccc([N+](=O)[O-])cc1)c1cc2ccccc2o1	6.4*	0	-1	4	0
COC(=O)c1ccc(Cn2nnc3c(=O)[nH]c(C4CCCN(S(=O)(=O)c5ccc(C)cc5)C4)nc32)cc1 (stereo unspecified)	5.6*	0	-1	-1	0
COc1ccc(NC(=O)Nc2nccs2)cc1	1	2	-1	11*	0
SMILES	hcDAF12 agonist	DAX1 inh-1	ssDAF12 agonist	hgDAF12 agonist	DAX1 inh-2
CCCn1c2ccccc2c2nc3ccccc3nc21	-2	1	-2	1	0
COc1ccc(C(=O)OCCCN(C)C2CN(Cc3cn(Cc4cccc(F)c4)nn3)S(=O)(=O)C2)cc1OC (stereo unspecified)	-2	.	-1	4	-1
COCCN1CCCc2nc(-c3ccc(F)cc3)ccc21	3	.	1	9	3
CCCCCCS(=O)[C@H]1CS(=O)(=O)C[C@@H]1S(=O)CCCCCC (stereo partly specified)	-1	-1	-2	17*	0
CCCSc1nnc(-c2ccco2)n1C	-1	.	-1	3	0
c1ccc(-c2ccccc2-c2nc(-c3cccnc3)no2)cc1	-2	0	-1	-1	-1
COc1ccc(C(=O)C2CCCN(C3Cc4ccccc4C3)C2)c(OC)c1 (stereo unspecified)	1	0	0.9*	0	2
COc1ccc(CNC(=O)Cc2csc(Nc3nc(=S)[nH]c4ccccc34)n2)cc1	5	1	1.0*	-3	1
O=C(NCc1ccccc1)[C@@H]1CCCN1C(=O)[C@H]1CCCN1C(=O)c1ccc(Cl)cc1	-1	.	-1	-1	-1
CCC(=O)Nc1cccc(NC(=S)NC(=O)c2ccccc2)c1	3	-1	-1	13*	1
Cc1ccc(C(=O)N2CCC(C)CC2)cc1C	-1	0	2.2*	4	1
O=C(CSc1nnc(-c2cccnc2)n1C1CCCCC1)NC1CCCCCC1	-1	.	-1	-3	0
CC(=O)N1C[C@@H](CO)[C@@H](N(C)C(=O)/C=C/c2ccccc2)C[C@H]1c1ccccc1	-1	.	-1	2	-1
OC(c1ccccc1)(c1ccccc1)C1CCN(CCCOc2ccncc2)CC1	0	.	0	1	1
O=C(OCC#CCSc1nnc(-c2ccccc2F)o1)c1ccc(F)cc1	2	.	-1	2	.
Cc1ccc(-c2cc3c(nn2)-c2ccccc2C3=O)cc1	6.3*	-7	0	10	1
CCOc1ccc2nc(N3C(=O)CNC3=S)sc2c1	2	5.3*	0	5	2
Nc1ccc2oc(-c3cccc(Br)c3)nc2c1	.	1	.	.	.
COc1ccc(S(=O)(=O)Nc2ccc(Cl)cn2)cc1	-3	3	-1	-4	-1
NC(=O)c1ccc(Oc2ccc(C(N)=O)cc2)cc1	-2	5.2*	-1	-1	0
COC(=O)C1CN(Cc2cn(Cc3ccc(Cl)cc3)nn2)CCS(=O)(=O)N1Cc1ccc(C)cc1 (stereo unspecified)	-4	.	-2	-4	-2
CCOc1ccc(NC(=O)CN2CCN(c3ccc(F)cc3)CC2)cc1S(=O)(=O)N1CCCC1	0	1	1.0*	-1	0
